Compounds with a hit are over-represented: about 7.4% of the library has one in this group of screens.
Rab9 prom act: activators of Rab9 promoter. Potency, µM (highest dose often 9.22 µM), without a hit: at the top dose activation, negative = inhibition, hits mostly activators. Huh7 Rab9 promoter-luciferase reporter, luminescence, 24 h. AID 485297. 320,000 tested, 2.8% active; further: % of control where 0% means no effect; nearly all actives have a fitted effect of over 60% in size
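Rab9 promoter-driven luciferase in stably transfected Huh7 cells; 1500 cells/well rested 2 h, exposed to compound in DMSO for 24 h at 37 °C, 5% CO2. Luminescence read 10 min after adding luciferase reagent at ambient temperature.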
SMN2 splice up: increases expression of the SMN2 splice variant; HEK293 SMN2-luciferase splicing reporter, luminescence, 30-36 h; Potency, µM (highest dose often 46.1 µM), for inactives: at the highest dose activity change, positive = activation, most hits filed as activators; 210,000 tested, 2.8% active; AID 1458; further: % of control where 0% means no effect; nearly all actives have a fitted effect of over 55% in size
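qHTS luciferase splicing reporter: luminescence rises when SMN2 exon 7 is included in transfected HEK293 cells. Compound exposure lasted 30-36 h at 37C, with 4.5 mM final sodium butyrate as control, followed by a ONE-Glo read.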
NPC1 prom act: activators of NPC1 promoter | Huh7 NPC1 promoter luciferase reporter, 24 h | Potency, µM (highest dose often 9.22 µM), for inactives: top-dose activation, hits mostly activators | 320,000 tested, 2.4% active | AID 485313; further: % of control where 0% means no effect; nearly all actives have a fitted effect of over 60% in size
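In 1536-well qHTS, Huh7 cells harboring an NPC1 promoter–luciferase construct received compound for 24 h; activation was quantified by luminescence following luciferase reagent addition.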
ELG1 genotox: induces genotoxicity in HEK293T cells with luciferase-tagged ELG1 | HEK293T ELG1-luciferase reporter, luminescence, 16 h | Potency, µM (series often up to 46 µM), without a hit: at the top dose activity change, positive = activation, actives largely listed as activators | 330,000 tested, 1.3% active; further: % of control where 0% means no effect; nearly all actives have a fitted effect of over 60% in size
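HEK293T cells expressing luciferase-tagged ELG1 were treated with compound or DMSO for 16 hr at 37°C. Luciferase activity was then read after 30 min with ONE-Glo at room temperature; rising signal flags genetic stress.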
FLuc modulator: inhibits or activates purified firefly luciferase, miR-21 counter-screen; purified FLuc, Km substrates, luminescence inhibition; Potency, µM (highest dose often 57.5 µM), for inactives: at the top dose activity change, negative = inhibition, hits mostly inhibitors; 360,000 tested, 6.9% active; AID 588342;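 further: plate controls were vehicle for no effect and reference inhibitor for full effect; nearly all actives have a fitted effect of over 55% in size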
Target sequence (P08659 whole entry, looked up): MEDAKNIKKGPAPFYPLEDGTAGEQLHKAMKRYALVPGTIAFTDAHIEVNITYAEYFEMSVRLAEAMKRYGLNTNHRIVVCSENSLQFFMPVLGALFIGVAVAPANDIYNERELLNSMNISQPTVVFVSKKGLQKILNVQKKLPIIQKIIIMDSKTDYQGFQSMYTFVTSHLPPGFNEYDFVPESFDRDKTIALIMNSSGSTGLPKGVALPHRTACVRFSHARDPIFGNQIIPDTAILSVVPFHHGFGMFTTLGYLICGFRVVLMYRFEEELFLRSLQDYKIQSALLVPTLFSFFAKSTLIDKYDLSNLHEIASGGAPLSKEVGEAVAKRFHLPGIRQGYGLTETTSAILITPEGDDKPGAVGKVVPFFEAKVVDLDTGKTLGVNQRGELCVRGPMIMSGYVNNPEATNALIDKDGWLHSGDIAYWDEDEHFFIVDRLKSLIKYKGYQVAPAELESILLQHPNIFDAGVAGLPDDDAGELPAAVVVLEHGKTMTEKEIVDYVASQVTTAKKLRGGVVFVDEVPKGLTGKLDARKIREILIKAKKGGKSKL
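Purified P. pyralis luciferase, 10 nM final, with Km-level 10 uM D-luciferin and 10 uM ATP in 50 mM Tris acetate pH 7.5, 10 mM Mg acetate, 0.01% Tween-20, 0.05% BSA; 6-point qHTS titration about 60 µM downward; luminescence read.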
* marks the source's active call; other numbers are inactive results; ? = inconclusive; nt = not tested or not shown. The call rests on the fitted dose curve; in most records, active means well fitted curve in the direction sought with a large enough effect; inconclusive means small, poorly fitted or top-dose-only effect, or another doubt; inactive means no such curve, though single readings can be large; an effect the other way counts as inactive or inconclusive. Potency means the concentration at half of the fitted maximal effect.

SMILES | Rab9 prom act | SMN2 splice up | NPC1 prom act | ELG1 genotox | FLuc modulator
O=C(C1CCN(S(=O)(=O)c2cccs2)CC1)N1CCCCC1 | ? | nt | 3.5µM* | ? | 4.3µM*
COc1cccc(-c2nn(-c3ccc(C)cc3)cc2C(=O)N2CCN(C3CCS(=O)(=O)C3)CC2)c1 (stereo unspecified) | 1% | nt | 5% | -2% | 15µM*
Cc1ccc(C(=O)CC2(O)C(=O)N(Cc3ccccc3)c3ccccc32)o1 (stereo unspecified) | -2% | 11µM* | -2% | 0% | 7%
CCS(=O)(=O)Nc1cc(C(=O)O)ccc1C | -8% | 9% | -1% | 0% | 0%
O=C(Nc1ccc(F)cc1)C1CCCCC1 | 18% | -12% | 3% | 2% | -4%
O=C(Nc1ccc(F)cc1)c1ccc2nsnc2c1 | ? | nt | ? | 9% | 13µM*
COC(=O)c1cc(NC(=O)Cc2cccs2)cc(C(=O)OC)c1 | 2% | nt | -3% | -6% | -11%
Cc1ccc(C(=O)Nc2ccc(C(=O)N/N=C/c3c[nH]c4ccccc34)cc2)cc1 | 2% | 10% | 11% | 3% | ?
COc1ccc(NC(=O)Nc2ccccc2SC)cc1OC | ? | nt | 22% | 14% | 19µM*
O=C(Nc1ccccc1)Nc1ccc(Br)c(Cl)c1 | 18% | ? | ? | -9% | 6.7µM*
O=C(Nc1cccc(-c2nc3ccccc3o2)c1)c1cccnc1 | -1% | -35% | -1% | -6% | ?
COc1ccc(-n2ncc3c2ncn2nc(-c4ccc(OC)c(OC)c4)nc32)cc1 | nt | 7% | nt | nt | 0%
Cc1ccc(NC(=O)C(=O)NCC(c2cccnc2)N2CCN(Cc3ccccc3)CC2)cc1Cl (stereo unspecified) | nt | nt | nt | nt | -1%
COc1cccc(C=Nc2ccccc2C(=O)Nc2nccs2)c1OC | 17% | -6% | 14% | ? | 6%
CCc1ccccc1Nc1nc(N)nc(CSc2nnnn2C)n1 | 21% | 21% | -1% | 10% | 1%
NC(=S)N/N=C\c1ccccc1OCc1ccccc1 | -6% | -15% | -4% | 6% | -18%
COc1ccc(C(=O)Oc2c(Sc3ccccc3)c(C)nn2-c2ccccc2)c(OC)c1 | nt | 0% | nt | nt | -7%
O=C(N/N=C/c1cccc(O)c1)c1ccc(COc2cccc3cccnc23)cc1 | 2% | 12% | -14% | 15% | 17µM*
C/C(=N\NC(=O)c1cc(C(C)C)[nH]n1)c1ccncc1 | ? | nt | ? | 9% | ?
Cc1c(C(=O)NC(Cc2ccccc2)c2nc3ccccc3[nH]2)cccc1[N+](=O)[O-] (stereo unspecified) | 2% | -3% | -2% | -2% | -14%
CCNc1nc(-c2ccc(Cl)cc2)cs1 | 2.2µM* | 27% | 3.5µM* | ? | 3.4µM*
COC(=O)c1sc(NC(=O)COc2ccc(C)cc2)nc1C | 11% | 6% | -1% | 6% | 17µM*
CCOC(=O)c1cnc2cc(-c3ccc(Cl)cc3)nn2c1N | 1.3µM* | ? | 1.1µM* | ? | ?
CCOc1ccc(C(=O)N/N=C(\c2ccccc2)c2ccccn2)cc1 | -19% | -63% | -22% | 6% | 19µM*
COc1cccc(CC(=O)Nc2ccc3c(c2)OC2(CCCC2)O3)c1 | 22% | nt | 17% | 3% | 13µM*
SMILES | Rab9 prom act | SMN2 splice up | NPC1 prom act | ELG1 genotox | FLuc modulator
Cc1nnc(Sc2nc3ccccc3o2)c2ccccc12 | 0% | nt | -5% | 15% | 19µM*
Cc1nccc(-c2cccc(NC(=O)Nc3ccc(Cl)cc3)c2)n1 | -3% | nt | -5% | -14% | 4.8µM*
CC(=O)Nc1cnc(NC(=O)c2cccc(F)c2)cc1C | 2.8µM* | 11µM* | 1.6µM* | 15µM* | 30µM*
O=C(N/N=C/c1ccccn1)c1ccc(Cl)cc1 | 3.2µM* | nt | ? | 18µM* | 8.5µM*
COc1ccc2cc3cc(C(=O)N4CCN(c5cccc(C(F)(F)F)c5)CC4)sc3nc2c1 | nt | -3% | nt | nt | -5%
O=C(Nc1ccc2c(c1)CCC2)c1cnc(Cl)c(Cl)c1 | 30% | ? | 3% | ? | 3µM*
CCOC(=O)c1ccccc1NC(=O)N1CCC(N2CCN(Cc3ccccc3)C(=O)C2=O)CC1 | nt | nt | nt | nt | 6%
COc1cc(OC)cc(C(=O)N[C@H](C(=O)OCC(=O)Nc2cccc(F)c2)C(C)C)c1 | -6% | -11% | 0% | -4% | 1%
Cn1c2cc(B(O)O)sc2c2cnn(Cc3c(F)cccc3Cl)c(=O)c21 | 2% | nt | -11% | nt | -1%
Oc1ccc(/C=N/Nc2ncnc3nc[nH]c23)cc1 | 9% | nt | 2% | -1% | ?
N#Cc1c(/N=C/c2cccnc2)sc2c1CCCC2 | -4% | nt | -3% | 3% | 2.7µM*
Cc1ccc(S(=O)(=O)N(C)C)cc1NC(=O)COC(=O)c1c(-c2ccccc2)noc1C | 0% | nt | -2% | -8% | 3%
Fc1ccccc1CSc1nnc(-c2ccccc2)o1 | 3.2µM* | 35µM* | 2.5µM* | 8.2µM* | 4.8µM*
CSc1nc(-c2ccc(N(C)C)cc2)c(C#N)c(=O)n1C | ? | nt | ? | ? | 12µM*
O=C(NCCc1ccc(F)cc1)C(=O)Nc1cc2c3c(c1)CC(=O)N3CCC2 | 1% | nt | -5% | -3% | 6%
Nc1ccc(-c2nc3cc([N+](=O)[O-])ccc3o2)cc1 | 1.1µM* | nt | 1.4µM* | 15% | 2.1µM*
CC(=O)Nc1ccccc1P(=O)(c1ccccc1)c1ccccc1OC(C)=O (stereo unspecified) | 1% | nt | 0% | 1% | 1%
CC1CCCN(Cc2c(O)ccc3c(=O)c(Oc4ccccc4Cl)c(C(F)(F)F)oc23)C1 (stereo unspecified) | nt | 3% | nt | nt | 9%
O=C(NC(=O)c1ccccc1O)c1ccc(C(F)(F)F)cc1 | ? | nt | ? | 5% | 3µM*
N#C/C(=C\c1ccccc1OCC(=O)O)c1nc2ccccc2[nH]1 | -3% | nt | -3% | -1% | ?
Cc1ccccc1NC(=O)COc1ccc2oc3c(c2c1)CCCC3 | nt | -2% | nt | nt | -2%
CC1CCN(c2ccc(-c3cccc(NS(=O)(=O)c4ccc(F)cc4F)c3)nn2)CC1 | nt | nt | nt | nt | 1.7µM*
CC1(S(=O)(=O)O)CC(=O)c2ccccc2C1=O (stereo unspecified) | 4% | nt | 1% | -6% | 2%
COc1cc(/C=N/NC(=O)c2cccs2)ccc1O | ? | nt | 29% | 21µM* | 11µM*
COc1ccc(CNC(=O)c2cc(Nc3ccc(C)cc3C)nc3ccccc23)cc1 | nt | -11% | nt | nt | 8.5µM*
Cc1cccnc1NC(=O)CN1C(=O)COc2ccc(Cl)cc21 | -2% | nt | -7% | 2% | 12%
COc1ccc(CNC(=O)CCCN2C(=O)CSc3c2c(C)nn3-c2ccccc2)cc1 | nt | nt | nt | nt | -3%
Clc1ccc(OCc2cc(-c3ccccc3)no2)cc1Cl | 24% | 24% | 14% | 12% | ?
O=c1c2ccccc2ncn1-c1ccc2c(c1)OCCO2 | 2.8µM* | 2% | ? | ? | ?
COc1ccc(-c2ccnc(-c3ccc(O)cc3)n2)cc1 | -5% | 21% | -33% | ? | ?

Source: PubChem (National Center for Advancing Translational Sciences (NCATS))
